Test results reported in PubChem BioAssay AID2551 (National Center for Advancing Translational Sciences (NCATS), 2010).
Out of some 310,000 compounds screened, about 17,000 (5.5%) were called active. Inconclusive results (about 11%) are left out. Calls come from the whole dose curve; as a rule, active = well fitted inhibition curve with a large enough effect; inconclusive = small, poorly fitted or top-dose-only effect, or effect the other way; inactive = no such curve, though single readings can be large or run the other way. Shown is part of a subset that was picked to be rich in actives.

molecular target: Nuclear receptor ROR-gamma (Mus musculus) (UniProt P51450); assay: qHTS for inhibitors of ROR gamma transcriptional activity; conditions: Drosophila S2 Gal4-RORgamma UAS-luciferase reporter, 20 h; series mostly up to 53.6 µM; note: nearly all actives have a fitted effect of over 60% in size
Sequence (P51450 whole entry, looked up, the tested form may be a part): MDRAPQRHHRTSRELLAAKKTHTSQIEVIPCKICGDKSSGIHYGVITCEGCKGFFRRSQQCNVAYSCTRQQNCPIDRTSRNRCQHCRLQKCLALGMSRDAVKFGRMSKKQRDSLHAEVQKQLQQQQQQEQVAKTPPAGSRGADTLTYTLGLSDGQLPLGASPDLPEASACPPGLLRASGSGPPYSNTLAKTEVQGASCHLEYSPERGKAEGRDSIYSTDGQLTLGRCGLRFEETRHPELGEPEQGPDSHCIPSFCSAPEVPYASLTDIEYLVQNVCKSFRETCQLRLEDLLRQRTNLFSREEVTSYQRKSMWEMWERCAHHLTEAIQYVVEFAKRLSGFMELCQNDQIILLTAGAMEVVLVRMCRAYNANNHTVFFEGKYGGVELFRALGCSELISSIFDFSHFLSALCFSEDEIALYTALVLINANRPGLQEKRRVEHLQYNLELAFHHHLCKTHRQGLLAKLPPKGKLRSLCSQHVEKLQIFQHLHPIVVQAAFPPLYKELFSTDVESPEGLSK
Procedure, shortened: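 In this cell-based reporter format, copper sulfate (700 uM final) drives Gal4–ROR gamma fusion expression from a metallothionein promoter in Drosophila Schneider cells; compounds preincubated 1 hr, reporter read after 20 hr at ambient temperature.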
% is set by controls: 0 for no effect and ±100 for the full control effect; potency is the fitted concentration of half-maximal effect.

Potency, inactive:
CSc1cccc(NC(=O)CSc2ccccc2)c1, Cc1ccc(C(=O)Nc2nnc(-c3cccs3)s2)cc1C, COC(=O)NNC1=CC(=O)CC(C)(C)C1, CC(C)c1ccc(NC(=O)[C@@H](NC(=O)N2CC(=O)Nc3ccccc32)C(C)C)cc1, O=C(CCc1nc2ccccc2c(=O)[nH]1)OCC(=O)c1cccc(Cl)c1, CCOC(=O)N/N=C/c1cccnc1, Cc1ccc(OCC(=O)NC(C)c2ccccc2)c([N+](=O)[O-])n1 (stereo unspecified), O=C(c1ccccc1)N1CCC(CC2CC(c3ccc(Cl)cc3)=NO2)(C(=O)NCC2CCCCC2)CC1 (stereo unspecified), COc1ccc(C(=O)Nc2ccc(C(=O)NCC3CCCO3)cc2)c(OC)c1OC (stereo unspecified), Cc1cccc(C(=O)O)c1, CSc1ccc(CCNC(=O)CS(=O)(=O)Cc2nc(-c3ccccc3F)oc2C)cc1, O=[N+]([O-])c1ccccc1N/N=C1\CCc2ccccc21, CCn1c(CNS(=O)(=O)c2ccc(Cl)cc2)n[nH]c1=S, CN(CC(=O)Nc1c(Cl)cccc1Cl)C(=O)CNC(=O)C1CCCCC1, O=C(CN1CCN(c2ccc(O)cc2)CC1)Nc1ccc(-c2ccccc2)cc1, COc1ccc([N+](=O)[O-])cc1NCC(=O)c1ccc(C)cc1, Cc1nc(-c2ccc(F)cc2)c(CC(=O)N2CCN(S(=O)(=O)c3ccc(F)cc3)CC2)s1, CCN(CC)S(=O)(=O)c1ccc(N2CC(C(=O)NCc3cccnc3)CC2=O)cc1 (stereo unspecified), Cc1cccc(OCC(=O)Nc2ccc(NC(=O)c3ccco3)c(C)c2)c1, COc1ccc(/C=N/Nc2nc3ccccc3o2)cc1OC, N#Cc1ccc(Oc2cc(C(F)(F)F)nc(-c3ccccn3)n2)cc1, CC(=O)Nc1ccc(S(=O)(=O)N(C)CC(=O)NCCC2=CCCCC2)cc1, O=C(c1c(F)cccc1F)N1CCN(c2ncc(Br)cn2)CC1, CCOC(=O)c1c(-c2ccccc2)oc2cc(Br)c(O)c(C=O)c12, COc1ccc(C(=O)N/N=c2\oc3ccccc3cc2C(N)=O)cc1, CCC(C)C(NC(=O)C1CCC(=O)N1C(=O)OCc1ccccc1)C(=O)NC(C(=O)N1CCCC1C(N)=O)C(C)CC (stereo unspecified), CC(=O)Oc1ccc(-c2nc3c(C)cccc3c(=O)o2)cc1, Cc1ccc(CNC(=O)Cc2cn(C)c3ccccc23)cc1, COc1ccc(CNC(=O)C2CCN(C(=O)c3ccco3)CC2)cc1, Cc1c(NC(=O)/C=C/C(=O)O)cccc1[N+](=O)[O-], CC(C)C(NC(=O)c1ccc(Cl)cc1)C(=O)O (stereo unspecified), CC1=CC(C)(C)Nc2ccc(OC(=O)C(Cc3ccccc3)N3C(=O)C4CCCCC4C3=O)cc21 (stereo unspecified), Cc1nn(Cc2ccccc2)c(Cl)c1C(=O)OC1CCOC1=O (stereo unspecified), COc1ccccc1NC(=O)C1=C(C)NC(=O)NC1c1ccc(C)s1 (stereo unspecified), COc1ccc(CC(=O)NC2CCSc3ccccc32)cc1OC (stereo unspecified), COC(=O)c1cc(NS(=O)(=O)c2ccc3c(c2)c(=O)n(C)c(=O)n3C)cc(C(=O)OC)c1, CC(C)C[C@@H](COc1ccccc1)N1CCN(CC(C)C)CCC1=O, COc1cccc(N2CC(C(=O)Nc3c(C)cccc3C)CC2=O)c1 (stereo unspecified), CCOc1ccc(N2CC(C(=O)NCc3ccccn3)CC2=O)cc1 (stereo unspecified), CCn1c(C(C)NC(=O)c2ccc(C)cc2)n[nH]c1=S (stereo unspecified), CC1Sc2ccc(S(=O)(=O)CCC(=O)NCc3ccccc3Cl)cc2NC1=O (stereo unspecified), COc1ccccc1CN1CCCC(N2CCN(c3ccc(F)cc3)CC2)C1 (stereo unspecified), CCn1c(=O)n(CC)c2cc(N3CCCC3)c(NC(=O)c3ccccc3Br)cc21, CCn1c2ccc(F)cc2c2nnc(SCCN3CCOCC3)nc21, NC(=O)c1ccccc1NC(=O)c1ccccc1F, C/C(=N\c1nc2ccccc2n1C)c1cc(Cl)ccc1O, C=CCCN(Cc1ccccc1)S(=O)(=O)c1ccccc1Br, CC(NC(=O)Cn1cc(C(F)(F)F)cc(Cl)c1=O)c1ccccc1 (stereo unspecified), O=C(CCn1c(=S)[nH]c2cc3c(cc2c1=O)OCO3)NCc1ccc(Cl)cc1, O=C(NC1CCCC1)C1CCN(C(=O)Nc2cccc(Cl)c2)CC1

Potency, active:
CC1(C)C2CC=C(/C=N/NC(=O)c3ccc(Cl)cc3)C1C2 (stereo unspecified) 12.6 µM, O=C(N/N=C/c1sc(N2CCCCC2)nc1-c1cccs1)c1cccnc1 7.94 µM, COc1cc(NS(=O)(=O)c2ccc(N/C=C(\C=O)c3nc4cc(Cl)ccc4o3)cc2)nc(OC)n1 14.1 µM, CC(NC(=S)Nc1ccccc1)C(c1cccs1)N1CCOCC1 (stereo unspecified) 11.2 µM, Cc1ccc2nc(-c3ccc(NC(=O)c4cccnc4)cc3)oc2c1 20 µM, Cc1ccc(NC(=S)Nc2ncccc2C)c(C)c1 4.47 µM, COc1cccc(NC(=S)NC(=O)c2c(Cl)c(C)nn2C)c1 3.55 µM, CCc1ccc(C(=O)NC(=S)Nc2ccccc2N2CCOCC2)cc1 3.55 µM, FC(F)(F)Oc1ccc(NC(=S)NCc2ccccc2)cc1 7.08 µM, Cc1[nH]n(-c2ccccc2)c(=O)c1/C=N/NC(=O)c1ccoc1C 0.251 µM, O=C(CSc1ccccc1)Nc1nnc(/C=C/c2ccccc2)s1 20 µM, Cc1ccc(C(C[N+](=O)[O-])c2c(C)cc3ccccn23)cc1 (stereo unspecified) 22.4 µM

Activity change, negative = inhibition, inactive:
O=C(NCc1ccc2c(c1)OCO2)c1cc(F)c(F)cc1Cl -6.24% [at 1.91 µM], CCOc1cc(NC(=O)c2ccccc2C(=O)O)c(OCC)cc1NC(=O)c1ccccc1F 19.6% [at 1.91 µM], COc1cc(C(=O)Nn2c(CC(C)C)nc3ccccc3c2=O)cc(OC)c1OC -37% [at 1.91 µM], Cc1ccc(Cl)c(OCC(=O)N2CCc3ccccc3C2)c1 3.92% [at 1.91 µM]
